Assay results reported in PubChem BioAssay AID592 (National Center for Advancing Translational Sciences (NCATS), 2007).
In all, about 59,000 compounds went through this assay and fewer than 10 were called active. No rule for the calls is given here. A selection follows.

Test: qHTS Assay for Spectroscopic Profiling in A647 Spectral Region
Conditions: Compound fluorescence, A647 channel (570/671 nm), Tris buffer; stronger effect = higher value
Text: NIH Molecular Libraries Screening Centers Network [MLSCN] NIH Chemical Genomics Center [NCGC] […] Occasionally, the artifactual effect may originate from the compounds own spectral or other biophysical properties which generally tend to track its assay concentration. Pre-screening/profiling the library with respect to the compounds spectral properties should help one exclude false positives early on. While the most informative fluorescent profiling data set is obtained by performing a full excitation and emission scan of each well by using a monochromator-based plate reader, such an approach is practical only on a very limited scale as scanning each well requires long time. An alternative approach, applied here, is to perform plate reader scans using selected excitation and emission wavelength pairs to generate a multidimensional relational database that correlates compound concentration and the respective relative fluorescence intensity at a given wavelength set. A standard curve of Alexa 647 (A647) present on each plate as six-point concentration series, was used to compute a normalized fluorescence response, termed dye-equivalent concentration, for each compound at each concentration.
NCGC Assay Protocol Summary: Buffer: 100 mM Tris buffer, pH 8.0 Dye standard plate: The wells in columns 1 through 4 of a Kalypsys polypropylene 1536-well compound plate were filled with standard solutions of fluorophore corresponding to the spectral region of interest. Solutions of A647 were placed in the following wells: AC1, AD1: 3 mM, AC2, AD2: 300 uM, AC3, AD3: 30 uM, AC4, AD4: zero (DMSO), AE1, AF1: 3 uM, AE2, AF2: 900 nM, AE3, AF3: 300 nM, AE4, AF4: zero (DMSO). Assay Steps: Six uL of buffer were dispensed to 1536-well Greiner black plates. Compounds and dye standards (23 nL) were transferred via Kalypsys PinTool. The plates were incubated for 15 min at room temperature, and then read on ViewLux (Perkin-Elmer) High-throughput CCD imager using 570 nm and 671 nm excitation and emission filter set. Keywords: NIH Roadmap, MLSCN, MLI, MLSMR, qHTS, NCGC, A647, A-647, Fluorescent Profiling.

Max dye-equivalent concentration, inactive:
CC(=O)/C(=N\N=C(N)N)c1ccccc1 1 nM
Clc1ccc(Cc2nn3c(-c4ccncc4)nnc3s2)cc1 4 nM
CCc1cc(Br)ccc1NC(=O)C1CCCO1 (stereo not given) 19 nM
CCCS(=O)(=O)Nc1c(C(=O)O)[nH]c2ccccc12 1 nM
CCCCSc1nnc(-c2ccc(C)cc2)o1 5.1 nM
CCOC(=O)c1oc2ccccc2c1NC(=O)c1cccs1 5.6 nM
CCCS(=O)(=O)N1CCCC(C(=O)N2CCN(c3ccccc3)CC2)C1 (stereo not given) 1 nM
COc1ccc(CN2CN(C(C)C)CSC2=S)cc1 1 nM
COc1ccc(-c2cc3n(n2)CCc2nc4ccccc4n2-3)cc1 1 nM
O=C1c2oc3ccc(Br)cc3c(=O)c2C(c2cccc(F)c2)N1CCO (stereo not given) 3.9 nM
Cc1cc(N2CCCCC2)nc2ccc(Cc3ccc4nc(N5CCCCC5)cc(C)c4c3)cc12 3.4 nM
O=C(NC1CC2CCCC(C1)N2C(=O)N1CCCCC1)C1CCCCC1 (stereo not given) 31 nM
CCCCOc1ccccc1/C=c1/sc2nc(-c3oc4ccccc4c3C)nn2c1=O 22 nM
COc1ccccc1N1CCN(C(=O)Cn2nnc(-c3cccs3)n2)CC1 1 nM
COc1ccccc1CNc1ncnc2ccc(-c3ccc4c(c3)OCO4)cc12 31 nM
Cn1c(NC(=O)c2ccco2)c(-c2ccccc2Cl)c(=O)c2ccccc21 1 nM
NC(=S)c1ccc(C(N)=S)o1 5.7 nM
c1ccc(-c2nnc3n2NC(c2ccc4c(c2)OCO4)S3)cc1 (stereo not given) 12 nM
O=C(CCc1ccccc1)Nc1ccc(NC(=O)C2CC2)nc1 45 nM
COC(=O)c1ccc(NCC(=O)c2ccccc2)cc1 1.7 nM
